High-throughput results: PubChem BioAssay, several laboratories
HIF-2a block: HIF-2a reporter inhibitors, primary screen, luminescence, 786-0 RCC cells; 786-0 RCC cells HIF-2a reporter, luciferase luminescence, overnight; inhibition, % at 18.8 µM; 360,000 compounds, 0.72% hits; AID 624352, 2012;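 active means inhibition of the luminescence signal of 40% or more relative to plate controls, in a single-dose primary screen at 18.75 µM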
EBV LMP1 NFkB: EBV LMP1-driven NF-kappaB luciferase reporter inhibitors, primary screen, cell-based, luminescence, single point. inhibition, % at 12.5 µM. LMP1-induced NF-kappaB luciferase reporter cells. 350,000 compounds, 0.69% hits; in the data active means inhibition above about 41%; inconclusive means no clear call, values can overlap the other calls;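 further: 0% = neutral control wells and 100% = reference inhibitor control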
MITF TRPM1 inh: inhibitors of MITF-dependent TRPM1 promoter reporter, primary screen, cell-based, SK-MEL-5, single point, luciferase. SK-MEL-5 TRPM1 promoter luciferase, 24 h. inhibition, % at 12.5 µM. 330,000 compounds, 0.83% hits;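 active means mean inhibition across replicates of 60% or more, whatever share of single replicates reaches that level; inconclusive means some that reach 60%, reason not given; inactive means mean inhibition across replicates below 60%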
TWEAK Fn14 block: inhibitors of TWEAK-Fn14 signaling, primary screen, luciferase reporter cells, uHTS. TWEAK-stimulated Fn14 reporter cells, luciferase luminescence, 8 h. inhibition, % at 10 µM. 360,000 compounds, 2% hits. AID 1159606, 2016; in the data active means inhibition above about 50%
TROY NFkB inh: inhibitors of TROY-driven NF-kB signaling, primary screen, Q293 LMP1-TROYcd cells, NF-kB luciferase, uHTS; inhibition, % at 10 µM; Q293 LMP1-TROYcd NF-kB luciferase reporter, 4 h; 360,000 compounds, 0.98% hits;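 active means compounds whose plate-normalised and pattern-corrected inhibition of the luciferase reporter signal at the single screening dose is 50% or more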
Peg3 prom inh: Peg3 promoter-driven luciferase inhibitors, primary screen, cell-based, HeLa, luciferase luminescence; HeLa PEG-Prom luciferase reporter, overnight; inhibition, % at 20 µM; 360,000 compounds, 1.7% hits; AID 588405, 2011;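 active means inhibition of at least 50% at 20 µM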
Mdm2-MdmX confirm: retested Mdm2-MdmX interaction blockers, confirmation, cell-based, luminescence, single concentration, set 2 | shares compounds with HIF-2a block | SaOS-2 split-luciferase Mdm2/MdmX complementation | inhibition, % at 8 µM | 740 compounds, 99% hits;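 active means mean inhibition of the luminescence signal across two replicates at or above 26 percent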
Target sequence (O15151 whole entry, looked up): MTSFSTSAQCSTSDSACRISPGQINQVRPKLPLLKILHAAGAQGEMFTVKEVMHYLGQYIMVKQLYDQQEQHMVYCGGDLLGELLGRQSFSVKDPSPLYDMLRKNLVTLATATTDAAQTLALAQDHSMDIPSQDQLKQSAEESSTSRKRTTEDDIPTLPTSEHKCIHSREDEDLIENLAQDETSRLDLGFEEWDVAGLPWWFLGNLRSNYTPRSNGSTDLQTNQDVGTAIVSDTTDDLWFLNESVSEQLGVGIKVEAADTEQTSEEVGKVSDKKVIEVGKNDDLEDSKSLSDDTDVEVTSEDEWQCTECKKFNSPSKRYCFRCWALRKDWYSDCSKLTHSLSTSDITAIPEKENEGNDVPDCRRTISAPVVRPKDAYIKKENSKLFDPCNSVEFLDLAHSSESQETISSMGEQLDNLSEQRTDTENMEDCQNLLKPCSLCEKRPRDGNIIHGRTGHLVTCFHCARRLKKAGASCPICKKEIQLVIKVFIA
Target sequence (Q00987 whole entry, looked up): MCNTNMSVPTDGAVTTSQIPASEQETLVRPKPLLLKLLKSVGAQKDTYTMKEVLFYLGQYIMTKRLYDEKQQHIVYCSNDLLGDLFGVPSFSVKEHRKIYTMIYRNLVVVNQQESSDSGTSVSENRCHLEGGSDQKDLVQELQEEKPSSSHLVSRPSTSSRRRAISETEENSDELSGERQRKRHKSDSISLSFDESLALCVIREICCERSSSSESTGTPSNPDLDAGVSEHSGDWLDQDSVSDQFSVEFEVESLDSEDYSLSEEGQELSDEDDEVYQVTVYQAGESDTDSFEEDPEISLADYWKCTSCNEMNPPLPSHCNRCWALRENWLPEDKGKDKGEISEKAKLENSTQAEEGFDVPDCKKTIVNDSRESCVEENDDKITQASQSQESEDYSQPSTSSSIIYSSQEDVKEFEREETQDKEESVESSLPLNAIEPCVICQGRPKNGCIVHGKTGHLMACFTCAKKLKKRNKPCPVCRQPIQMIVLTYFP
HIF-2a inh conf: HIF-2a reporter inhibitor retest, confirmation, luminescence, 786-0 RCC cells; 1,800 compounds, 56% hits; HIF-2a luciferase reporter luminescence, overnight; shares compounds with HIF-2a block; inhibition, % at 18.8 µM;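 active means mean inhibition across four replicates of at least 40 percent at the single tested concentration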
HIF-1a counter: HIF-1a luciferase reporter signal reduction – MiaPaCa-2 cells, single concentration, counter-screen for HIF-2a inhibitor project, confirmation | MiaPaCa-2 HIF-1a luciferase reporter, desferoxamine, overnight | 1,800 compounds, 72% hits | AID 651589, 2012 | inhibition, % at 18.8 µM | shares compounds with HIF-2a block;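 active means mean inhibition of the reporter signal across four replicates at the single tested dose of 50% or more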
The depositor's hits bear a star. Rows were chosen to be rich in hits. Some 4% of all compounds tested hit in one or more screens of this group.

What do the screens show for `COc1cc(C2CC(c3cccs3)=NN2C(=O)CCl)ccc1OC(F)F` (stereo not drawn)?
HIF-2a block: 38.5; EBV LMP1 NFkB: 0.1; MITF TRPM1 inh: 64.8*; TWEAK Fn14 block: -7.0; TROY NFkB inh: -46.8; Peg3 prom inh: 109.0*; Mdm2-MdmX confirm: 103.0*

Results for FC(F)(F)c1cc(CCN2CCNC[C@@H]2c2ccccc2)cc(C(F)(F)F)c1 ?
HIF-2a block: -4.8; EBV LMP1 NFkB: -18.7; TWEAK Fn14 block: 19.6; TROY NFkB inh: 5.5; Peg3 prom inh: 14.8

What do the screens show for `O=C(CSc1cn[nH]n1)Nc1ccc(Cl)cc1Cl`?
HIF-2a block: -22.4; EBV LMP1 NFkB: -8.7; MITF TRPM1 inh: -12.0; TWEAK Fn14 block: 1.2; TROY NFkB inh: -22.0; Peg3 prom inh: -17.4

How did COc1cccc(NC(=S)NC(=O)/C=C/c2ccc(F)cc2)c1 do in these assays?
HIF-2a block: -2.6; EBV LMP1 NFkB: -3.4; MITF TRPM1 inh: -3.6; TWEAK Fn14 block: -9.7; TROY NFkB inh: -2.3; Peg3 prom inh: 7.9

What do the screens show for `NC(=O)c1ccccc1NC(=O)CN1CCN(Cc2ccc(Cl)cc2Cl)CC1`?
HIF-2a block: 0.6; EBV LMP1 NFkB: 8.8; MITF TRPM1 inh: 11.4; TWEAK Fn14 block: -21.4; TROY NFkB inh: 15.2; Peg3 prom inh: 10.7

How did CNCCNC[C@H](Cc1cccc2ccccc12)NCCc1ccccc1 do in these assays?
HIF-2a block: 6.3; EBV LMP1 NFkB: -2.5; MITF TRPM1 inh: -24.6; TWEAK Fn14 block: -14.0; TROY NFkB inh: 11.3; Peg3 prom inh: -6.7

What do the screens show for `Oc1c(N=NC(=S)Nc2ccccc2F)c2ccccc2n1Cc1ccccc1Cl`?
HIF-2a block: 18.8; EBV LMP1 NFkB: inconclusive; MITF TRPM1 inh: 10.4; TWEAK Fn14 block: -5.6; TROY NFkB inh: 17.2; Peg3 prom inh: 11.5

What do the screens show for `O=C(CCc1nc2ccccc2c(=O)[nH]1)N1CCN(S(=O)(=O)c2ccccc2Br)CC1`?
HIF-2a block: 47.6*; EBV LMP1 NFkB: -4.9; MITF TRPM1 inh: 26.3; TWEAK Fn14 block: 3.9; TROY NFkB inh: -2.4; Peg3 prom inh: 7.3; HIF-2a inh conf: 22.7; HIF-1a counter: 89.3*

What do the screens show for `O=C(CCl)N(c1ccccc1)C1CCCCC1`?
HIF-2a block: 60.7*; EBV LMP1 NFkB: -17.6; MITF TRPM1 inh: 95.2*; TWEAK Fn14 block: 32.8; TROY NFkB inh: 6.5; Peg3 prom inh: 110.0*; Mdm2-MdmX confirm: 103.5*; HIF-2a inh conf: 91.8*; HIF-1a counter: 105.5*

Results for COc1ccc(-c2[nH]ncc2-c2ccc3c(c2)OCCO3)c(O)c1 ?
HIF-2a block: 25.0; EBV LMP1 NFkB: 63.9*; MITF TRPM1 inh: 4.1; TWEAK Fn14 block: 77.7*; TROY NFkB inh: 60.9*; Peg3 prom inh: 27.1; Mdm2-MdmX confirm: 96.0*

How did CC(C)C[C@@H](CN1CCC[C@@H]1CN1C(=O)C(=O)NC[C@@H]1Cc1ccccc1)N1C[C@H](Cc2ccccc2)N(CC2CCCCCC2)C(=O)C1=O do in these assays?
HIF-2a block: 79.5*; EBV LMP1 NFkB: 16.1; MITF TRPM1 inh: 6.6; TWEAK Fn14 block: 2.8; TROY NFkB inh: 35.3; Peg3 prom inh: 54.7*; HIF-2a inh conf: 7.8; HIF-1a counter: 104.8*

Results for Cc1ccc(F)c(CNC(=O)C2(C)CCCN2C(=O)C(C)C)c1F (stereo not drawn) ?
HIF-2a block: -0.3; TWEAK Fn14 block: 3.5; TROY NFkB inh: -4.0; Peg3 prom inh: -5.6

How did CC(=O)c1ccc(NC(=O)c2ccc([N+](=O)[O-])o2)cc1 do in these assays?
HIF-2a block: 19.8; EBV LMP1 NFkB: -36.0; MITF TRPM1 inh: 17.6; TWEAK Fn14 block: 3.5; TROY NFkB inh: -9.9; Peg3 prom inh: 30.9

Results for Cc1cc(C)cc(NS(=O)(=O)c2ccc(-c3cnc(C4CC4)o3)cc2)c1 ?
HIF-2a block: 39.5*; EBV LMP1 NFkB: 18.2; MITF TRPM1 inh: 40.9; TWEAK Fn14 block: 41.6; TROY NFkB inh: 56.3*; Peg3 prom inh: 13.0; HIF-2a inh conf: 24.9; HIF-1a counter: 60.4*

Results for CC(OC(=O)Cn1cnc2c1c(=O)n(C)c(=O)n2C)C(=O)NC1(C#N)CCCCC1 (stereo not drawn) ?
HIF-2a block: 4.0; EBV LMP1 NFkB: -7.6; MITF TRPM1 inh: -12.9; TWEAK Fn14 block: 11.5; TROY NFkB inh: 8.6; Peg3 prom inh: 2.7

Results for Cc1ccc(C(=O)NCC(C)NC(=O)c2ccc(C)c(C)c2)cc1C (stereo not drawn) ?
HIF-2a block: 16.5; EBV LMP1 NFkB: -10.0; MITF TRPM1 inh: -3.8; TWEAK Fn14 block: -11.4; TROY NFkB inh: -10.0; Peg3 prom inh: 21.9

What do the screens show for `COCCn1c(SCC(=O)N2CCCc3ccccc32)nc2c(c1=O)SC(C)C2` (stereo not drawn)?
HIF-2a block: 5.0; EBV LMP1 NFkB: -13.3; MITF TRPM1 inh: 13.3; TWEAK Fn14 block: 11.0; TROY NFkB inh: -4.7; Peg3 prom inh: 1.1

What do the screens show for `Cc1ccc(N(CC(=O)NCCc2ccc(F)cc2)S(=O)(=O)c2ccc(Cl)c([N+](=O)[O-])c2)c(C)c1`?
HIF-2a block: 92.2*; EBV LMP1 NFkB: 3.0; MITF TRPM1 inh: 47.9; TWEAK Fn14 block: 52.8*; TROY NFkB inh: 22.0; Peg3 prom inh: 104.0*; HIF-2a inh conf: 32.1; HIF-1a counter: 107.7*

What do the screens show for `O=C(CSC1=NS(=O)(=O)c2cc(F)ccc2N1)Nc1ccccc1`?
HIF-2a block: 5.9; EBV LMP1 NFkB: -5.0; MITF TRPM1 inh: -3.7; TWEAK Fn14 block: 4.7; TROY NFkB inh: 4.2; Peg3 prom inh: 6.5

What do the screens show for `COc1ccccc1/C=C/C(=O)c1c2c(c(C)[nH]c1=O)CCCC2`?
HIF-2a block: 72.8*; EBV LMP1 NFkB: 14.9; MITF TRPM1 inh: 64.0*; TWEAK Fn14 block: 85.5*; TROY NFkB inh: 35.4; Peg3 prom inh: 98.3*; Mdm2-MdmX confirm: 103.2*; HIF-2a inh conf: 62.9*; HIF-1a counter: 87.8*

Results for COCCN(C(=O)COC(=O)Cc1c[nH]c2ccccc12)c1c(N)n(Cc2ccccc2)c(=O)[nH]c1=O ?
HIF-2a block: 14.9; EBV LMP1 NFkB: 30.5; MITF TRPM1 inh: 2.7; TWEAK Fn14 block: 2.0; TROY NFkB inh: -23.0; Peg3 prom inh: 13.4
